Test results reported in ChEMBL document CHEMBL5724796, “Tm Shift (DSF) assay results for EUbOPEN Chemogenomics Library” (2024).
“And” between values parts separate entries of the source, which are not always exact repeats. Identical values can stand only once. Non-standard residues stand in square brackets, D forms with d. Residues, ends and D or L forms follow the SMILES beside them. Nle = CCCC[C@H](N)C(=O)O

These compounds were tested against Mitogen-activated protein kinase 1 (Homo sapiens) (UniProt P28482). Conditions: Compound concentration 20.0 uM.
Chain of Mitogen-activated protein kinase 1 (Homo sapiens) (P28482 whole entry): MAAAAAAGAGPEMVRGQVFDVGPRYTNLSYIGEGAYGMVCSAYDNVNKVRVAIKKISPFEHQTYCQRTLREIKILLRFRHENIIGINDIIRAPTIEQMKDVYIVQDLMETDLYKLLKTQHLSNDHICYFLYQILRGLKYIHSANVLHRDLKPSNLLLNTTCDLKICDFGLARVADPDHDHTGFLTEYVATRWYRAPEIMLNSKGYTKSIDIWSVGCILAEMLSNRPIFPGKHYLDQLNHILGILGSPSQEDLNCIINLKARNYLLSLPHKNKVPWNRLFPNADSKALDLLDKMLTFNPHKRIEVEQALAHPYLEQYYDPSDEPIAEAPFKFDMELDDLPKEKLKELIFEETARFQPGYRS

| Structure (SMILES) | ΔTm |
| --- | --- |
| CCn1c(=O)c(C)cn(Cc2nnc(-c3ccc(F)c(OC)c3F)s2)c1=O | -4.56 °C |
| Cc1c(F)c(N)cc(C(=O)Nc2cc(-n3cc(C(=O)NCCCN4CCOCC4)nn3)ccc2N2CCN(C)CC2)c1Cl | 0.14 °C |
| N[C@@H](CCCCNC(=O)OCc1ccc([N+](=O)[O-])cc1)C(=O)N1CCCC1 | 0.13 °C |
| O=C(C1CC1)N1CC[C@@H](Cc2n[nH]c(=O)n2-c2ccc(-c3ccc4occc4c3)cc2)C1 | 0.34 °C and 0.05 °C |
| CN(CCC(Oc1ccc(-c2ccccc2)cc1)c1ccc(F)cc1)CC(=O)O (stereo not given) | 0.42 °C |
| O=C(Oc1cccc(F)c1OC(=O)c1cccc(O)c1)c1cccc(O)c1 | 0.41 °C |
| N=C(N)SCc1ccc(CN2C(=O)C(=O)c3cc(C(F)(F)F)ccc32)cc1 | 0.42 °C |
| Cc1ccnc(NS(=O)(=O)c2ccc(NC(=O)Nc3ccc(S(=O)(=O)Nc4nccc(C)n4)cc3)cc2)n1 | 0.44 °C |
| COCc1nc(C(F)(F)F)[nH]c1-c1cc(C(=O)N2CC(c3ccc(C#N)cc3)C2)c(C)cc1C | 0.07 °C |
| Cn1nc(C(C)(C)C)cc1C(=O)NC(Cc1cccc(Cl)c1)C(=O)NCC#N (stereo not given) | 0.2 °C |
| COc1cccc(OC)c1S(=O)(=O)Nc1noc2cc(Cn3cccn3)cc(OC)c12 | 0.02 °C |
| CNC(=O)Cn1cc(-c2ccc3c(c2)[C@H](F)C[C@]32NC(=O)N(CC(=O)N(Cc3ccc(F)cc3)[C@@H](C)C(F)(F)F)C2=O)cn1 | -6.46 °C |
| Cc1ccc([N+](=O)[O-])cc1S(=O)(=O)N(C)C | 0.1 °C |
| Nc1ccc(-c2cccs2)cc1NC(=O)c1ccc(NC=O)cc1 | 0.54 °C |
| CCCN(CCC)c1ccc(C=O)cc1Br | 0.17 °C |
| O=C(O)c1cccc(-c2ccc(-c3cn(C(=O)N4CCCCC4Cc4ccccc4)nn3)cc2)c1 (stereo not given) | 0.56 °C |
| CC(=O)N[C@@H](CC(C)C)C(=O)N[C@@H](CCC(=O)O)C(=O)N[C@@H](Cc1cnc[nH]1)C(=O)N[C@H](C=O)CC(=O)O (Ac-LEHD-aldehyde) | -0.4 °C |
| Cc1cc(N2C[C@@H](C)N[C@@H](C)C2)ncc1-c1ccc(-c2nc3c(ccn3C)c(=O)[nH]2)cc1 | 0.08 °C |
| O=c1[nH]c(N2CCC3(CC2)CN(CCO)c2cc(F)cc(F)c23)nc2c1CCCC2 | 0.22 °C |
| COc1cc2c(cc1-c1c(C)noc1C)[nH]c1nc(C)nc(-c3ccnc4ccccc34)c12 | 0.15 °C |

| Structure (SMILES) | ΔTm |
| --- | --- |
| O=S(=O)(O)c1ccc2cc(/N=N/c3cc(S(=O)(=O)O)c4cccnc4c3O)ccc2c1 | -3.54 °C |
| O=C(c1cc(Cc2n[nH]c(=O)c3ccccc23)ccc1F)N1CCN(C(=O)C2CC2)CC1 | 0.4 °C |
| CS(=O)(=O)N1CCN(C(=O)c2cnc3ccc(F)cc3c2-c2ccc(C3(C#N)CC3)cc2)CC1 | 0.08 °C |
| CN1CCN2c3c(cccc31)[C@@H]1CN(CCCC(=O)c3ccc(F)cc3)CC[C@@H]12 | 0.07 °C |
| CC(=O)N[C@@H](C)C(=O)N[C@@H](CCC(=O)O)C(=O)N[C@H](C(=O)N[C@@H](C=O)CC(=O)O)C(C)C | 0.23 °C |
| O=C(COc1ccc(-c2oc3cc(O)c(C(=O)O)cc3c2C#Cc2cccc(Cl)c2)cc1)NC1CC1 | -0.57 °C |
| Nc1ncnc2c1ncn2[C@@H]1O[C@H](C(=O)N2CCN(CC(=O)Nc3cccc4c3CNC4=O)CC2)[C@@H](O)[C@H]1O | 0.31 °C |
| CCCCN(Cc1ccc(C(=O)NO)cc1)C(=O)Nc1ccccc1 | 0.25 °C |
| OC[C@H]1O[C@@H](c2ccc(F)c(Cc3cc4ccccc4s3)c2)[C@H](O)[C@@H](O)[C@@H]1O | 0.05 °C |
| COc1cc(-c2cn(C)c(=O)c3cnccc23)cc(OC)c1CN(C)CC(=O)NCCOCCOCCNc1cccc2c1C(=O)N(C1CCC(=O)NC1=O)C2=O (stereo not given) | -0.38 °C |
| CCCC[C@@H](C=O)NC(=O)[C@H](CC(C)C)NC(=O)[C@H](CC(C)C)NC(C)=O (Ac-Leu-Leu-[Nle]-aldehyde) | 0.06 °C |
| Cc1cc(C)c(CNC(=O)c2cc(-c3ccc(N4CCN(C)CC4)nc3)cc3c2c(C)cn3C(C)C)c(=O)[nH]1 | 0.02 °C |
| C=CC(=O)Nc1cccc(-c2c[nH]cc2CN(C)CCN)c1 | 0.08 °C |
| CC(=O)N[C@@H](Cc1ccc(O)cc1)C(=O)N[C@H](C(=O)N[C@@H](C)C(=O)N[C@@H](CC(=O)O)C(=O)COC(=O)c1c(C)cccc1C)C(C)C | -0.06 °C |
| CC(=Cc1cc(C)ccc1C=C(C)C(=O)NC(=N)N)C(=O)N=C(N)N | 0.25 °C |
| Cc1cc(C(=O)N2CCN(C3CN(C(=O)c4ccc(-c5ccccc5)cc4)C3)CC2)no1 | 0.28 °C |
| CCC[C@H]1CNCc2c1[nH]c(=O)c(C#N)c2N1CCC2(CC1)CC2 | -0.08 °C |
| CN(CCOc1ccc(-c2ccc3c(c2)OCO3)cc1C(C)(C)C)CC(=O)O | 0.46 °C |
| Cc1ccc(NC2=CC(=O)c3sc(C)nc3C2=O)cc1 | 0.04 °C |
| CNCCC(Oc1ccccc1OC)c1ccccc1 (stereo not given) | 0.05 °C |

What follows are compounds tested against T1, Aurora kinase A (Homo sapiens) (UniProt O14965). Conditions: Compound concentration 20.0 uM.
T1 sequence (whole entry): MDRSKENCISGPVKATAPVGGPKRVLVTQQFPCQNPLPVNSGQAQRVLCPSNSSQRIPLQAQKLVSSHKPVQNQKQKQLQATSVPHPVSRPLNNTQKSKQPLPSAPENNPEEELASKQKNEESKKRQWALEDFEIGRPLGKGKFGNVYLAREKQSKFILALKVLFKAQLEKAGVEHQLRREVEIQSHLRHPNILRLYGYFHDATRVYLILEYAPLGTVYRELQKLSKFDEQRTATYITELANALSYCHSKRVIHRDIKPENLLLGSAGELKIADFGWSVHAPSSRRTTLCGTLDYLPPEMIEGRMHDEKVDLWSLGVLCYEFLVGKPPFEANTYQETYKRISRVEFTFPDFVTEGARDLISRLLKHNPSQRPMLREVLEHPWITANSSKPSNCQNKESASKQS

| Structure (SMILES) | ΔTm |
| --- | --- |
| CCn1c(=O)c(C)cn(Cc2nnc(-c3ccc(F)c(OC)c3F)s2)c1=O | -2.75 °C |
| Cc1c(F)c(N)cc(C(=O)Nc2cc(-n3cc(C(=O)NCCCN4CCOCC4)nn3)ccc2N2CCN(C)CC2)c1Cl | -2.25 °C |
| N[C@@H](CCCCNC(=O)OCc1ccc([N+](=O)[O-])cc1)C(=O)N1CCCC1 | -1.1 °C |
| O=C(C1CC1)N1CC[C@@H](Cc2n[nH]c(=O)n2-c2ccc(-c3ccc4occc4c3)cc2)C1 | -4.5 °C and -1.89 °C |
| CN(CCC(Oc1ccc(-c2ccccc2)cc1)c1ccc(F)cc1)CC(=O)O (stereo not given) | -1.88 °C |
| O=C(Oc1cccc(F)c1OC(=O)c1cccc(O)c1)c1cccc(O)c1 | -0.91 °C |
| N=C(N)SCc1ccc(CN2C(=O)C(=O)c3cc(C(F)(F)F)ccc32)cc1 | -1.8 °C |
| Cc1ccnc(NS(=O)(=O)c2ccc(NC(=O)Nc3ccc(S(=O)(=O)Nc4nccc(C)n4)cc3)cc2)n1 | -1.78 °C |
| COCc1nc(C(F)(F)F)[nH]c1-c1cc(C(=O)N2CC(c3ccc(C#N)cc3)C2)c(C)cc1C | -2.54 °C |
| Cn1nc(C(C)(C)C)cc1C(=O)NC(Cc1cccc(Cl)c1)C(=O)NCC#N (stereo not given) | -1.33 °C |
| COc1cccc(OC)c1S(=O)(=O)Nc1noc2cc(Cn3cccn3)cc(OC)c12 | -0.5 °C |
| CNC(=O)Cn1cc(-c2ccc3c(c2)[C@H](F)C[C@]32NC(=O)N(CC(=O)N(Cc3ccc(F)cc3)[C@@H](C)C(F)(F)F)C2=O)cn1 | -1.03 °C |
| Cc1ccc([N+](=O)[O-])cc1S(=O)(=O)N(C)C | -2.12 °C |
| Nc1ccc(-c2cccs2)cc1NC(=O)c1ccc(NC=O)cc1 | 0.14 °C |
| CCCN(CCC)c1ccc(C=O)cc1Br | -2.25 °C |
| O=C(O)c1cccc(-c2ccc(-c3cn(C(=O)N4CCCCC4Cc4ccccc4)nn3)cc2)c1 (stereo not given) | -3.62 °C |
| CC(=O)N[C@@H](CC(C)C)C(=O)N[C@@H](CCC(=O)O)C(=O)N[C@@H](Cc1cnc[nH]1)C(=O)N[C@H](C=O)CC(=O)O (Ac-LEHD-aldehyde) | -1.34 °C |
| Cc1cc(N2C[C@@H](C)N[C@@H](C)C2)ncc1-c1ccc(-c2nc3c(ccn3C)c(=O)[nH]2)cc1 | -1.4 °C |
| O=c1[nH]c(N2CCC3(CC2)CN(CCO)c2cc(F)cc(F)c23)nc2c1CCCC2 | -0.79 °C |
| COc1cc2c(cc1-c1c(C)noc1C)[nH]c1nc(C)nc(-c3ccnc4ccccc34)c12 | -2.62 °C |

| Structure (SMILES) | ΔTm |
| --- | --- |
| O=S(=O)(O)c1ccc2cc(/N=N/c3cc(S(=O)(=O)O)c4cccnc4c3O)ccc2c1 | -2.45 °C |
| O=C(c1cc(Cc2n[nH]c(=O)c3ccccc23)ccc1F)N1CCN(C(=O)C2CC2)CC1 | -2.14 °C |
| CS(=O)(=O)N1CCN(C(=O)c2cnc3ccc(F)cc3c2-c2ccc(C3(C#N)CC3)cc2)CC1 | -1.44 °C |
| CN1CCN2c3c(cccc31)[C@@H]1CN(CCCC(=O)c3ccc(F)cc3)CC[C@@H]12 | -0.26 °C |
| CC(=O)N[C@@H](C)C(=O)N[C@@H](CCC(=O)O)C(=O)N[C@H](C(=O)N[C@@H](C=O)CC(=O)O)C(C)C | -1.91 °C |
| O=C(COc1ccc(-c2oc3cc(O)c(C(=O)O)cc3c2C#Cc2cccc(Cl)c2)cc1)NC1CC1 | -0.11 °C |
| Nc1ncnc2c1ncn2[C@@H]1O[C@H](C(=O)N2CCN(CC(=O)Nc3cccc4c3CNC4=O)CC2)[C@@H](O)[C@H]1O | -1.04 °C |
| CCCCN(Cc1ccc(C(=O)NO)cc1)C(=O)Nc1ccccc1 | -0.07 °C |
| OC[C@H]1O[C@@H](c2ccc(F)c(Cc3cc4ccccc4s3)c2)[C@H](O)[C@@H](O)[C@@H]1O | -1.82 °C |
| COc1cc(-c2cn(C)c(=O)c3cnccc23)cc(OC)c1CN(C)CC(=O)NCCOCCOCCNc1cccc2c1C(=O)N(C1CCC(=O)NC1=O)C2=O (stereo not given) | -1.03 °C |
| CCCC[C@@H](C=O)NC(=O)[C@H](CC(C)C)NC(=O)[C@H](CC(C)C)NC(C)=O (Ac-Leu-Leu-[Nle]-aldehyde) | -1.13 °C |
| Cc1cc(C)c(CNC(=O)c2cc(-c3ccc(N4CCN(C)CC4)nc3)cc3c2c(C)cn3C(C)C)c(=O)[nH]1 | -1.34 °C |
| C=CC(=O)Nc1cccc(-c2c[nH]cc2CN(C)CCN)c1 | -0.37 °C |
| CC(=O)N[C@@H](Cc1ccc(O)cc1)C(=O)N[C@H](C(=O)N[C@@H](C)C(=O)N[C@@H](CC(=O)O)C(=O)COC(=O)c1c(C)cccc1C)C(C)C | -0.54 °C |
| CC(=Cc1cc(C)ccc1C=C(C)C(=O)NC(=N)N)C(=O)N=C(N)N | -2.39 °C |
| Cc1cc(C(=O)N2CCN(C3CN(C(=O)c4ccc(-c5ccccc5)cc4)C3)CC2)no1 | 0 °C |
| CCC[C@H]1CNCc2c1[nH]c(=O)c(C#N)c2N1CCC2(CC1)CC2 | -0.93 °C |
| CN(CCOc1ccc(-c2ccc3c(c2)OCO3)cc1C(C)(C)C)CC(=O)O | -0.74 °C |
| Cc1ccc(NC2=CC(=O)c3sc(C)nc3C2=O)cc1 | -0.65 °C |
| CNCCC(Oc1ccccc1OC)c1ccccc1 (stereo not given) | -1.7 °C |
